From PubChem BioAssay AID489025 (Southern Research Specialized Biocontainment Screening …, 2010)
About 790 (34%) of roughly 2,300 compounds were called active. The rule behind the calls is not given here. Some of the results follow. Entries that show only a call come without a potency. Potency and affinity values are given separately.

Assay: THP-1 cell cytotoxicity, dose response, cytotoxicity control for non-replicating M. tuberculosis project (AID 489025)
Conditions: THP-1 cell viability; series mostly up to 40 µM

Row | Compound | outcome
1 | O=C(COc1ccccc1)Nc1nnc(-c2ccc3c(c2)CCCC3)o1 | inactive
2 | CCOc1ccccc1C(=O)OCC(=O)Nc1nnc(-c2ccccc2)o1 | inactive
3 | CCOc1ccc(-c2nnc(NC(=O)CCCOc3cccc(C)c3)o2)cc1 | inactive
4 | O=C(Nc1nnc(-c2ccc3c(c2)CCCC3)o1)c1c(F)cccc1F | inactive
5 | Cc1cccc(C(=O)Nc2nnc(-c3cccnc3)o2)c1 | inactive
6 | CCOc1ccc(C(=O)Nc2nnc(C3=COCCO3)o2)cc1 | inactive
7 | COc1ccc(C(=O)COC(=O)c2ccccc2O)c(OC)c1 | inactive
8 | O=Cc1ccc(OC2OCCOC2Oc2ccc(C=O)cc2)cc1 (centres undefined) | inactive
9 | O=C(CCN1CCN(C/C=C/c2ccccc2)CC1)Nc1ccc(Cl)cc1 | inactive
10 | COc1ccccc1C(=O)OCC(=O)Nc1ccc(Cl)cn1 | inactive
11 | C=CCOC(=O)c1ccc(-n2cnc(C)n2)nc1 | inactive
12 | NC(=O)CN1CCN(C2CC(=O)N(CCc3ccccc3)C2=O)CC1 (centres undefined) | inactive
13 | COc1cccc(C(=O)OCC(=O)Nc2nnc(-c3ccccc3)o2)c1 | inactive
14 | O=C(Nc1nnc(-c2ccc(Cl)cc2)o1)C1=COCCO1 | inactive
15 | O=C(COc1ccccc1)Nc1nnc(-c2ccc(Cl)cc2)o1 | inactive
16 | Cc1ccc(C(=O)Nc2nnc(-c3ccncc3)o2)cc1 | inactive
17 | O=C(Nc1nnc(-c2ccc(Cl)cc2)o1)c1cccc(N2C(=O)CCC2=O)c1 | inactive
18 | O=C(COC(=O)CC12CC3CC(CC(C3)C1)C2)Nc1cccnc1Cl | inactive
19 | CCc1ccc(N=CC2=C(O)CC(c3ccco3)CC2=O)cc1 (centres undefined) | inactive
20 | C(=C\c1ccccc1)/CSc1nc2ncccc2[nH]1 | inactive
21 | CCOC(=O)C1CCN(Cc2ccc(-c3ccccc3)cc2)CC1 | inactive
22 | CCC(=O)c1ccc(OCc2ccc(C(=O)OC)cc2)cc1 | inactive
23 | CCOC(=O)C1CCCN(Cc2ccc(OCc3ccccc3)cc2)C1 (centres undefined) | inactive
24 | CCOC(=O)c1ccc(COC(=O)c2ccc(-c3nnc(-c4ccccc4)o3)cc2)o1 | inactive
25 | COc1ccccc1N=Cc1nc(-c2ccccc2)oc1OC(C)=O | inactive
26 | CN(CCOCCOc1ccc(F)cc1)Cc1ccccc1 | inactive
27 | Brc1ccc(OCCCCN2CCCCC2)cc1 | inactive

Row | Compound | outcome
28 | Cc1ccc(NC(=O)ON=C2CCCC2)cc1 | inactive
29 | Cc1ccc(NC(=O)COc2ccccc2)cc1Cl | inactive
30 | O=C(COc1ccc(Cl)cc1)Nc1ccc2[nH]ncc2c1 | inactive
31 | CCOc1ccccc1OC(=O)c1cc2ccccc2oc1=O | inactive
32 | Cc1cccc(OCCCCc2c(C)n[nH]c2C)c1 | inactive
33 | Cc1ccc(C(=O)NCCOc2cccc(C)c2)cc1 | inactive
34 | CCCCOC(=O)c1ccc(OC(=O)c2cccnc2)cc1 | inactive
35 | COc1ccc(Cl)cc1N=Cc1c(O)c2ccccc2oc1=O | inactive
36 | COc1ccc(OC(=O)c2cc3cc(Cl)ccc3oc2=O)cc1 | inactive
37 | Cc1ccc(NC(=O)CO/N=C/c2ccc(N(C)C)cc2)cc1 | inactive
38 | COc1ccc(CC(=O)OCC(=O)Nc2ccc(Br)cc2)cc1 | inactive
39 | O=C(COC(=O)c1ccc([N+](=O)[O-])s1)Nc1ccc(Cl)cn1 | inactive
40 | O=C(Nc1nnc(-c2ccc(Br)cc2)o1)c1ccco1 | inactive
41 | O=C(Nc1nnc(-c2ccco2)o1)c1cccc2ccccc12 | inactive
42 | Cc1cccc(NC(=O)COc2ccc(Br)cc2)n1 | inactive
43 | Cc1ccccc1C(=O)Nc1nnc(-c2ccco2)o1 | inactive
44 | Cc1ccc(CCC(=O)Nc2ccccc2F)s1 | inactive
45 | O=C(Nc1nnc(-c2ccc(Br)cc2)o1)C1=COCCO1 | inactive
46 | O=C(Nc1ccccc1F)c1ccc(Br)o1 | inactive
47 | Fc1ccc(COc2ccc(-c3nnco3)cc2)cc1 | inactive
48 | Cc1ccc(C(=O)OCC(=O)N2CCCCCC2)c(O)c1 | inactive
49 | COc1ccc(-c2nc3ccc(C)cc3c(=O)o2)cc1OC | inactive
50 | CC1(C)CC(=O)C(C2NCCc3ccccc32)=C(O)C1 (centres undefined) | inactive
51 | C/C(CC(=O)Nc1ccc(C)c(Cl)c1)=N\NC(=O)c1ccco1 | inactive
52 | CCOC(=O)c1cc(COc2cc(Cl)cc(Cl)c2)on1 | inactive
53 | Cc1nc2ccc(NC(=O)c3ccc([N+](=O)[O-])cc3[N+](=O)[O-])cc2s1 | inactive
54 | CCOc1ccc(NC(=O)CCC(=O)N/N=C/c2ccc([N+](=O)[O-])s2)cc1 | inactive

Row | Compound | outcome
55 | COc1cccc2cc(C(=O)NCc3ccc(F)cc3)c(=N)oc12 | inactive
56 | CC1Cc2cc(/C=C3/SC(=S)NC3=O)ccc2O1 (centres undefined) | inactive
57 | CC(C)(O)C#Cc1ccc(C(=O)Nc2ccc3c(c2)OCO3)s1 | inactive
58 | CC(C)n1c(=S)[nH]c2ccccc2c1=O | inactive
59 | O=C(Nc1ccccc1)c1ccc(Br)o1 | inactive
60 | CCC(C)(C)NC(=O)c1ccc(Br)o1 | inactive
61 | COc1ccc(C(=O)NN/C(C)=C/C(=O)c2ccccc2)cc1 | inactive
62 | O=C(O)c1ccccc1C(=O)NNc1ccc(F)cc1 | inactive
63 | CCOC(=O)COc1ccc(C(=O)NC2CCCCC2)cc1 | inactive
64 | O=C(O)c1ccccc1C(=O)NNc1ccc(Cl)cc1 | inactive
65 | O=C(NNc1ccc([N+](=O)[O-])cc1)c1ccccc1Cl | inactive
66 | O=C(COC(=O)C1CCCCC1)Nc1ccccc1OC(F)F | inactive
67 | NC(=O)/C(=N\OC(=O)c1ccco1)c1nc(-c2ccc(Br)cc2)cs1 | inactive
68 | O=C(OCc1cccc(F)c1)c1ccc2c(=O)n3c(nc2c1)CCC3 | inactive
69 | Cc1ccc(/C=C2/C(=O)NC(=O)N(CCc3ccc(F)cc3)C2=O)s1 | inactive
70 | Cc1ccc(NC(=O)CN(C)C2CCCCC2)cc1Br | inactive
71 | O=C(OCCCCN1C(=O)c2ccccc2C1=O)c1ccc(Br)o1 | inactive
72 | Nn1c(SCCOc2ccc(Cl)cc2)nnc1-c1cccnc1 | inactive
73 | O=C(Nc1nc2ccccc2n1CCN1CCCC1)c1ccc(Cl)cc1 | inactive
74 | Cc1ccc(CC(=O)Nc2ccc(Cl)cn2)cc1 | inactive
75 | Cn1[nH]c(-c2ccccc2)c(/C=N/O)c1=O | inactive
76 | Clc1ccc(Cc2nnc(-c3cccs3)o2)cc1 | inactive
77 | c1cncc(-c2noc(CC3CCCCC3)n2)c1 | inactive
78 | CCOC(=O)C(=NCCOC)NNc1cc(Cl)ccc1Cl | inactive
79 | CCOc1cccc2cc(C(=O)NCc3ccccc3)c(=N)oc12 | inactive
